# Measured values from paper PMC10726135, “HNF4α isoforms regulate the circadian balance between carbohydrate and lipid metabolism in the liver”.
# The full ranking holds about 18,000 sequences; the median of “log2 normalized intensity” is about 0.36, and the highest 2% start at about 7.3. The list comes from a sample in which the highest values are over-represented; it also holds similar and randomly drawn sequences.
# Target: T1, HNF4alpha8 (COS-7 nuclear extract) (Homo sapiens, UniProt P41235-5 1-452)
# T1 sequence: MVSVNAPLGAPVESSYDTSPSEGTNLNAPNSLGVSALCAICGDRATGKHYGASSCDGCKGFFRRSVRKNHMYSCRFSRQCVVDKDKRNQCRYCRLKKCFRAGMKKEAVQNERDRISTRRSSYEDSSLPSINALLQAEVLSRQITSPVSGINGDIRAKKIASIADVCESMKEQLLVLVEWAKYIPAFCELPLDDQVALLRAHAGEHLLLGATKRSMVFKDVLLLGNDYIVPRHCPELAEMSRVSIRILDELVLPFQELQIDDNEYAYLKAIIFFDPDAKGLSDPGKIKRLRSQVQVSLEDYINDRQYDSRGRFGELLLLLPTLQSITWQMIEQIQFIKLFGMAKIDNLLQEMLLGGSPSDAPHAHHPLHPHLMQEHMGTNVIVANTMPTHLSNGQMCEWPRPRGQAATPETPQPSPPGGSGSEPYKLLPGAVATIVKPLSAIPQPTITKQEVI
# Assay: protein-binding microarray; COS-7 nuclear extract on double-stranded Agilent 4x180k PBM; binding buffer, salt, pH and temperature not given in the material; high values mean tight binding
# Conditions: chain copies: 2; label: 3' end of strand 1 on the slide; dsDNA, one strand shown
# Summary of the method: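 A human HNF4α isoform was expressed in COS-7 cells by transient CaPO4 transfection, and nuclear extracts were prepared. These were applied to a custom Agilent SurePrint G3 4x180k array carrying ~44,000 test sequences in quadruplicate as double-stranded ~60-nt oligonucleotides, and an Agilent G2565CA scanner imaged bound HNF4α at 2-µm resolution. The background-corrected, normalized gProcessedSignal from Agilent software was used as the binding signal.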
row,Sequence,binding signal [log2 normalized intensity]
1,TCTTCTCAGTGTTTTGGGTCCTACAGAACCGCCTAGGGAGATTAGAGTATCGGTCGA,0.643
2,GATGAGTGACCTTTGACCTCAGAGAGCCGGGCCTAGGGAGATTAGAGTATCGGTCGA,9.88
3,CACAAAAAGGCTGTCACACTTGCCCTTTGCGCCTAGGGAGATTAGAGTATCGGTCGA,5.42
4,GGTGTAAGCTCTGGAGTCCAAAGGTCAGCAGCCTAGGGAGATTAGAGTATCGGTCGA,8.69
5,TCTTGACCAGGCAAGCTTGACCTTTGATCCGCCTAGGGAGATTAGAGTATCGGTCGA,10
6,CATTGACTTTGCCTTTTGGCTAAAGTCCAAGCCTAGGGAGATTAGAGTATCGGTCGA,4.75
7,TTTCAACATTTAACTTAACCACTCAATCAGGCCTAGGGAGATTAGAGTATCGGTCGA,-0.86
8,CCTCAGTGTGGGACTTTGGTCTGCTGAGTCGCCTAGGGAGATTAGAGTATCGGTCGA,3.95
9,AGGAGTGTCTTTCTCCTTGAACACAGTGTTGCCTAGGGAGATTAGAGTATCGGTCGA,1.24
10,CTCCTGACCTTTGGACTTGATAGAGTTTAAGCCTAGGGAGATTAGAGTATCGGTCGA,8.25
11,TGATCCATTCTACCCCTGTGGTTGACCTTTGCCTAGGGAGATTAGAGTATCGGTCGA,8.51
12,TGTATACTTATGTAGAAAGATATCTCTGTGGCCTAGGGAGATTAGAGTATCGGTCGA,1.3
13,TCACAGTGCCTCTGCAAGTTGGCCTTACTAGCCTAGGGAGATTAGAGTATCGGTCGA,-0.0691
14,GACCTTTGAACACCACAAGTTTGAACTGCAGCCTAGGGAGATTAGAGTATCGGTCGA,5.65
15,GTATGTTCTTAAGATAAGGACTGTTGGACCGCCTAGGGAGATTAGAGTATCGGTCGA,4.24
16,GACATGCAGTATGGGGACTTTGGACTCCTGGCCTAGGGAGATTAGAGTATCGGTCGA,8.41
17,TTAGGAGGATGACAAAGAGCAAGTGACCCTGCCTAGGGAGATTAGAGTATCGGTCGA,4.46
18,CTGAGGTTAAAGTCCACATTCTTTAGCATAGCCTAGGGAGATTAGAGTATCGGTCGA,6.12
19,ATCAAGGATTTTTTCTTGGACTTTGGTCATGCCTAGGGAGATTAGAGTATCGGTCGA,8.58
20,CCTACCAGTATGCAATGTTAGTCTGGGAAAGCCTAGGGAGATTAGAGTATCGGTCGA,-0.0207
21,GCTTACAACTCTAAGGGGGAAAGTCCACGTGCCTAGGGAGATTAGAGTATCGGTCGA,4.61
22,AAAGTCCATATTCTTTGTTTGGATGCCAAAGCCTAGGGAGATTAGAGTATCGGTCGA,2.25
23,GAGCACTCATTCCTATTCGGTGCTGACCTTGCCTAGGGAGATTAGAGTATCGGTCGA,3.97
24,CACAAACATACAACCATCAAAGGTCACTTTGCCTAGGGAGATTAGAGTATCGGTCGA,4.93
25,ACCCCACTTTGGTTCACCGCTCACTGCTCCGCCTAGGGAGATTAGAGTATCGGTCGA,-0.611
26,TGGTGCCCTCTGAGTGTTTGACCTTTCACCGCCTAGGGAGATTAGAGTATCGGTCGA,8.17
27,AAATATTGTCAGTGAGGAATGTGCAAACGGGCCTAGGGAGATTAGAGTATCGGTCGA,0.32

row,Sequence,binding signal [log2 normalized intensity]
1,TATGTGCTCACTCCTGGGACAAGGACTTTGGCCTAGGGAGATTAGAGTATCGGTCGA,3.11
2,ACTGATCTCTGGCTTGATCCCTGAACTTTGGCCTAGGGAGATTAGAGTATCGGTCGA,4.37
3,ACACTGGGCTAGAGGTCTTAATCTTTTTACGCCTAGGGAGATTAGAGTATCGGTCGA,1.15
4,CTCAGTCATACCACATGGATGGATTCAGATGCCTAGGGAGATTAGAGTATCGGTCGA,0.256
5,AGCTGACGCCCCACCCCCTCCACCCCTGCCGCCTAGGGAGATTAGAGTATCGGTCGA,6.68
6,AACACCAGCAACCGCCTACCTTTGGACTTCGCCTAGGGAGATTAGAGTATCGGTCGA,6.25
7,CTGCCACATTTTTATCCTTTTTTGAAGGTTGCCTAGGGAGATTAGAGTATCGGTCGA,2
8,CCCCCAAGGCATGGGACCTTTGCCCTTCTTGCCTAGGGAGATTAGAGTATCGGTCGA,6.71
9,TTTGGGGGTTGGTATTACAAAGCAATCTACGCCTAGGGAGATTAGAGTATCGGTCGA,0.18
10,CTGAACTTTAAACTGGTGTGTCTTGCCTTTGCCTAGGGAGATTAGAGTATCGGTCGA,2.42
11,AGTGCCATGTAATCAAACTGAACTTTGAAAGCCTAGGGAGATTAGAGTATCGGTCGA,4.48
12,ATGTTAGGCTGGAAAACTGGGCTGTTATTTGCCTAGGGAGATTAGAGTATCGGTCGA,0.577
13,GAAGATCGCAGACTTTGGACTCTGCAAGGAGCCTAGGGAGATTAGAGTATCGGTCGA,6.68
14,TCTACTCCCTGTTCTTACACCTGCTCCCCTGCCTAGGGAGATTAGAGTATCGGTCGA,2.97
15,AGGAGGAGGTTCCTGGAACTCTGACCTTTGGCCTAGGGAGATTAGAGTATCGGTCGA,6.98
16,CATTGATAATTCAGTTTCATTGCACTTTGCGCCTAGGGAGATTAGAGTATCGGTCGA,4.62
17,CTGCCTGCTTGGCCTCTCCACTTGGGTATCGCCTAGGGAGATTAGAGTATCGGTCGA,-0.182
18,GCAAACCTACCTGAACTTTGCCCCAGAGGAGCCTAGGGAGATTAGAGTATCGGTCGA,6.74
19,TGACCTTTGCATTCTTACCCAAGCCCCAAAGCCTAGGGAGATTAGAGTATCGGTCGA,4.12
20,AGAGCGATCAAAGGTCACAGAGACCACAGGGCCTAGGGAGATTAGAGTATCGGTCGA,5.89
21,GATGATCATGGCTCACTGCACCTTGACCTCGCCTAGGGAGATTAGAGTATCGGTCGA,8.12
22,GAAAAGGCCTGACCTTTGCCCTCTGGCCCTGCCTAGGGAGATTAGAGTATCGGTCGA,9.29
23,ATTCCCTCCAGCAGGGGATGCCCTTTGACCGCCTAGGGAGATTAGAGTATCGGTCGA,9.35
24,GAGAGAAAAAATCAGAGAGCAAAGGTGATCGCCTAGGGAGATTAGAGTATCGGTCGA,2.63
25,TATGTCTCTCCTATTCAGGTATTTGCTCTGGCCTAGGGAGATTAGAGTATCGGTCGA,0.488
26,ATAGCTGCCTGTGTGTTCTGCTATTCATTAGCCTAGGGAGATTAGAGTATCGGTCGA,0.562
27,TCTTTTTAATCAATAATCTTTGCCCTTGAAGCCTAGGGAGATTAGAGTATCGGTCGA,3.49
